The results in this text go back to PubChem BioAssay.

A short description of test [1]: viability loss in pontine glioma line – cell-based, SU-DIPG-XVII, MIPE5.0, CellTiter-Glo, qHTS, dose response (AID 1347060).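 For AC50: cells exposed to compound for 48 hours before viability readout.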 Particulars: CellTiter-Glo ATP luminescence. For orientation: Cellular ATP, detected with luciferase, serves as a proxy for viable cell number.
Test [2] is described as follows: viability loss in pontine glioma line – cell-based, SU-DIPG-XIII, MIPE5.0, CellTiter-Glo, qHTS, dose response (AID 1347064; cut-off not given, nearly all actives have AC50 up to about 23 µM;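 for AC50: cells exposed to compound for 48 hours before the viability read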). Particulars: CellTiter-Glo ATP luminescence.
A short description of test [3]: viability loss in pontine glioma line – cell-based, SU-DIPG-XXV, MIPE5.0, CellTiter-Glo, qHTS, dose response (AID 1347065).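 Note: cells exposed to compound for 48 hours before ATP readout.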 To be noted: CellTiter-Glo ATP luminescence.
Test [4] in a line: JHH-DIPG-1 glioma cell viability, MIPE5.0 library, CellTiter-Glo luminescence, qHTS (AID 1347067).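 Note: cells exposed to compound for 48 hours before readout.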 To be noted: JHH-DIPG-1 glioma viability, CellTiter-Glo ATP luminescence.
Test [5] in a line: growth inhibition of DIPG cells – cell-based, MIPE5.0 library, qHTS (AID 1347068; cut-off not given, nearly all actives have IC50 up to about 30 µM;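 for IC50: cells exposed to compound for 48 hours before viability readout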). To be noted: SU-DIPG-XXV viability. In general terms: qHTS replaces the single test concentration by a dilution series.

Results filed as inconclusive are left out. Calls of active or inactive are those of the source. Unless noted, no cut-off is given here; in the data, nearly all actives have AC50 up to about 26 µM.

The term AC50 denotes the midpoint of the concentration-response curve, whichever way the signal moves. Usually IC50 stands for the concentration at which inhibition is half-maximal.

Consider `CNS(=O)(=O)Nc1nccc(Cc2c(C)c3ccc(Oc4ncccn4)cc3oc2=O)c1F`, for which the AC50 in test [1] is 1.48 µM (active); in test [2], 1.18 µM (active); in test [3], 2.35 µM (active); in test [4], 1.05 µM (active).

For the molecule `COc1cccc2c1c(O)c(C(=O)N(C)c1ccc(C(F)(F)F)cc1)c(=O)n2C`, the molecule was classed as inactive in test [1], in test [2], in test [3] and in test [4].

Consider `CC#CC(=O)N1CCC[C@H]1c1nc(-c2ccc(C(=O)Nc3ccccn3)cc2)c2c(N)nccn12`, for which the call in test [1], in test [2], in test [3] and in test [4] was inactive.

Take `CC1=C(c2ccc(O)cc2)[C@H](c2ccc(OCCN3CCCCC3)cc2)Oc2cc(O)ccc21`: the AC50 in test [1] is 20.9 µM (active); in test [2], 18.6 µM (active); in test [3], 16.6 µM (active). Further, the call in test [4] was inactive.

Take `Cc1cc(C(=O)Nc2cc(Nc3ccc4c(/C=C/c5ccccn5)n[nH]c4c3)ccc2F)n(C)n1`: the AC50 is 8.33 µM (active) in test [1], 7.42 µM (active) in test [2], 3.72 µM (active) in test [3] and 16.6 µM (active) in test [4].

For `COc1ccc(S(=O)(=O)NCc2ccc(C(=O)NCCc3ccc(Cl)cn3)cc2)cc1`, the molecule was called inactive in test [1], in test [2], in test [3] and in test [4].

For the molecule `CC(C)(O)CS(=O)(=O)Nc1ccc2c(c1)CCN(C(=O)COc1cccnc1)C2`, the AC50 is 0.263 µM (active) in test [1], 0.0372 µM (active) in test [2], 0.0833 µM (active) in test [3] and 0.0468 µM (active) in test [4].

Consider `O=C(NCc1ccc(S(=O)(=O)c2cccc(C(F)(F)F)c2)cc1)c1cnc2[nH]ncc2c1`, for which the AC50 in test [1] is 0.0263 µM (active); in test [2], 0.0118 µM (active); in test [3], 0.0166 µM (active); in test [4], 0.0148 µM (active).

For `COC(C)(C)CCn1nc(Nc2c(C)cccc2C)c2cnc(Nc3ccc(OCCN4CCCC4)c(F)c3)nc21`, the AC50 in test [1] was 16.6 µM (active); in test [2] it was 18.6 µM (active); in test [3] it was 14.8 µM (active); in test [4], 16.6 µM (active). Moreover, in test [5], the IC50 was 16.6 µM (active).

Regarding `CCCC1(CCC)CCC2(CCN(CCCN(CC)CC)C2)CC1`, the AC50 in test [1] is 7.42 µM (active); in test [2], 4.17 µM (active); in test [3] it was 6.61 µM (active); in test [4], 3.72 µM (active). In addition, the IC50 in test [5] is 10.5 µM (active).

On to `CN1C(=O)[C@@H](NC(=O)c2cc(Cc3ccccc3)on2)COc2ccccc21`, for which the outcome in test [1], in test [2], in test [3], in test [4] and in test [5] was inactive.

As to `Nc1ncnc(Nc2ccc(OCc3ccccc3)c(Cl)c2)c1/C=N/OCCN1CCOCC1`, the AC50 was 23.5 µM (active) in test [1], 16.6 µM (active) in test [2], 16.6 µM (active) in test [3] and 18.6 µM (active) in test [4]. Moreover, the IC50 in test [5] is 14.8 µM (active).

In the case of `CC(C)Nc1cc(-c2c[nH]c(C(=O)N[C@H](CO)c3cccc(Cl)c3)c2)c(Cl)cn1`, the AC50 is 1.48 µM (active) in test [1], 4.17 µM (active) in test [2], 3.32 µM (active) in test [3] and 1.66 µM (active) in test [4]. In test [5], the IC50 was 14.8 µM (active).

As for `C=C1C(=O)O[C@@H]2[C@H]3C(C)=CC[C@@]34O[C@@]4(C)CC[C@@H]12`, the AC50 is 11.8 µM (active) in test [1], 11.8 µM (active) in test [2], 9.34 µM (active) in test [3] and 8.33 µM (active) in test [4]. The IC50 in test [5] was 20.9 µM (active).

For the molecule `Nc1ncccc1-c1nc2ccc(-c3ccccc3)nc2n1-c1ccc(C2(N)CCC2)cc1`, the half-maximal activity concentration (AC50) in test [1] was 11.8 µM (active); in test [2], 4.17 µM (active); in test [3], 2.95 µM (active); in test [4], 5.9 µM (active). Besides, the IC50 in test [5] was 20.9 µM (active).

On to `Clc1cccc(-c2ccc(-c3nnc(CCCc4ccc5cccnc5n4)o3)cc2)c1`, for which the molecule was classed as inactive in test [1], in test [2], in test [3], in test [4] and in test [5].

With `COc1ccc(N2C(=O)N(c3c(C)cccc3Cl)Cc3cnc(Nc4ccc(C5CCN(C)CC5)cc4OC)nc32)nc1`, the AC50 is 3.72 µM (active) in test [1], 9.34 µM (active) in test [2], 9.34 µM (active) in test [3] and 16.6 µM (active) in test [4]. Besides, the IC50 in test [5] was 14.8 µM (active).

Take `CN1CCN(c2ccc(C(=O)Nc3n[nH]c4ccc(Cc5cc(F)cc(F)c5)cc34)c(NC3CCOCC3)c2)CC1`: the AC50 in test [1] is 2.09 µM (active); in test [2], 4.17 µM (active); in test [3], 2.35 µM (active); in test [4], 3.32 µM (active). Further, the IC50 in test [5] was 5.25 µM (active).

On to `Cn1ncc(Cl)c1-c1cc(C(=O)NC(CN)Cc2ccc(F)c(F)c2)oc1Cl` (configuration not stated), for which the AC50 in test [1] is 14.8 µM (active); in test [2], 5.9 µM (active); in test [3] it was 0.661 µM (active); in test [4] it was 18.6 µM (active). Further, the IC50 in test [5] was 16.6 µM (active).

On to `Nc1nc(Nc2ccc3c(c2)CC[C@@H](N2CCCC2)CC3)nn1-c1cc2c(nn1)-c1ccccc1CCC2`, for which the AC50 in test [1] is 9.34 µM (active); in test [2], 16.6 µM (active); in test [3], 6.61 µM (active); in test [4] it was 20.9 µM (active). The concentration for half-maximal inhibition (IC50) in test [5] is 26.3 µM (active).

As to `CNC(=O)CCc1cc(-c2ccc(-c3ccc(C(F)(F)F)cc3)cc2)n(-c2ccc(N3CCNCC3)cc2)n1`, the AC50 in test [1] was 5.25 µM (active); in test [2], 7.42 µM (active); in test [3], 2.63 µM (active); in test [4], 3.72 µM (active). Also, in test [5], the IC50 was 9.34 µM (active).

With `Cc1ccccc1-n1nc(-c2c(-c3ccc(F)cc3)nn3c2NC[C@@H](CO)C3)ccc1=O`, the molecule was called inactive in test [1], in test [2], in test [3], in test [4] and in test [5].

Consider `COc1cc(OC)c(/C=C/S(=O)(=O)Cc2ccc(OC)c(OP(=O)(O)O)c2)c(OC)c1`, for which the AC50 in test [1] was 0.0417 µM (active); in test [2], 0.0417 µM (active); in test [3] it was 0.0742 µM (active); in test [4] it was 0.059 µM (active). In addition, the IC50 in test [5] was 0.0742 µM (active).

Consider `Cn1ncc(Cl)c1-c1cc(C(=O)N[C@H](CN)Cc2ccc(F)c(F)c2)sc1Cl`, for which the AC50 was 18.6 µM (active) in test [1], 2.35 µM (active) in test [2], 1.32 µM (active) in test [3] and 16.6 µM (active) in test [4]. The IC50 in test [5] was 16.6 µM (active).

In the case of `CNC(=O)c1ccc(Nc2ncc(C(F)(F)F)c(NCc3nccnc3N(C)S(C)(=O)=O)n2)cc1`, the AC50 in test [1] is 4.68 µM (active); in test [2], 5.25 µM (active); in test [3], 3.72 µM (active); in test [4], 4.68 µM (active). For the same molecule, in test [5], the IC50 was 2.35 µM (active).

In the case of `Cc1[nH]c(/C=C2\C(=O)Nc3ccc(F)cc32)c(C)c1C(=O)NCCN1CCCC1`, the AC50 in test [1] is 12.9 µM (active); in test [2], 7.23 µM (active); in test [3], 6.45 µM (active); in test [4], 10.2 µM (active). In test [5], the call was inactive.

`CN1CC[C@@H](NC(=O)Nc2ccc(C#N)cc2)C[C@@H]1c1nc2ccccc2[nH]1`: the molecule was classed as inactive in test [1], in test [2], in test [3], in test [4] and in test [5].

Regarding `C=CC(=O)Nc1cccc(Oc2nc(Nc3ccc(N4CCN(C)CC4)c(F)c3)nc3[nH]ccc23)c1`, the AC50 was 2.63 µM (active) in test [1], 5.25 µM (active) in test [2], 1.86 µM (active) in test [3] and 9.34 µM (active) in test [4]. Besides, the IC50 in test [5] is 0.833 µM (active).

Take `CC(=O)N[C@H]1CSSC[C@@H](C(N)=O)NC(=O)[C@H](C(C)C)NC(=O)[C@H](C)NC(=O)[C@H](Cc2cnc[nH]2)NC1=O`: the result in test [1], in test [2], in test [3], in test [4] and in test [5] was inactive.
